# From PubChem BioAssay AID1851 (National Center for Advancing Translational Sciences (NCATS), 2009)
# The whole screen tested about 16,000 compounds, of which about 5,800 (36%) were called active. Roughly 23% stayed inconclusive and do not appear here. Calls come from the whole dose curve; as a rule, active = well fitted curve in the direction sought with a large enough effect; inconclusive = small, poorly fitted or top-dose-only effect, or effect the other way; inactive = no such curve, though single readings can be large or run the other way. The list shows a part of the results.
# Biological target: Cytochrome P450 2C19 (Homo sapiens) (UniProt P33261)
# Sequence (P33261 whole entry, looked up): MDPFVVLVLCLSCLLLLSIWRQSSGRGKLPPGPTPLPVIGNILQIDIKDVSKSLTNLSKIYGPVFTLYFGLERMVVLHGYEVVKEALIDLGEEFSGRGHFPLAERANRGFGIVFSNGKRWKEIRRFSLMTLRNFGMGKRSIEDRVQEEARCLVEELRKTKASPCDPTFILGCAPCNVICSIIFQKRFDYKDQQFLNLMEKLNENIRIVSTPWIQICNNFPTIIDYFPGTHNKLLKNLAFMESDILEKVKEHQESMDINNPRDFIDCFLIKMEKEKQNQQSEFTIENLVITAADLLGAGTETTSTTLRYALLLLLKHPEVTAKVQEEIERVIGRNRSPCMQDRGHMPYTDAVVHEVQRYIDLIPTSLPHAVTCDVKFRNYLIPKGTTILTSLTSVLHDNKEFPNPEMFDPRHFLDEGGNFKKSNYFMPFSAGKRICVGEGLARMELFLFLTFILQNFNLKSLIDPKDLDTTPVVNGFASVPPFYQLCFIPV
# Assay: Cytochrome panel assay with activity outcomes
# Settings: recombinant CYP, pro-luciferin dealkylation, luminescence, p450-cyp2c19; series mostly up to 57.1 µM
# % is set by controls: 0 for no effect and ±100 for the full control effect.
Compound,"activity, negative = inhibition",AC50
C=CCn1c(C(C)NC(=O)c2ccccc2)n[nH]c1=S (stereo not drawn),–,5.01 µM (active)
O=C(O)c1ccc(NCc2nc3cc4ccccc4cc3[nH]2)cc1,60.6% [at 11.4 µM] (inactive),–
CC1=NN(c2ccccc2)C(=O)/C1=C\N1CC(C)OC(C)C1 (stereo not drawn),–,inactive
CCOC(=O)c1nc2sc(C)c(C)c2c(=O)[nH]1,–,10 µM (active)
COc1ccc(COC(=O)N/N=C2/C[C@@H](O)[C@@H](O)[C@@H]3[C@@H]4C(=O)N(c5cccc(Oc6ccccc6)c5)C(=O)[C@H]4CC[C@@H]23)cc1,20.4% [at 11.4 µM] (inactive),–
COc1cc2c(cc1OC)C(C(=O)N1CCOCC1)C(c1cccs1)N(C)C2=O (stereo not drawn),–,inactive
Cc1cc([C@](C)(N)C(=O)O)ccc1P(=O)(O)O,–,inactive
COc1ncc2nc(CCc3ccccc3)c(=O)n(CCc3ccccc3)c2n1,–,7.94 µM (active)
[O-][N+](CCO)(CCO)c1ncnc2nc[nH]c12,41% [at 11.4 µM] (inactive),–
Cc1cc(C(=O)CSc2nnc(-c3ccccc3)o2)c(C)n1CC1COc2ccccc2O1 (stereo not drawn),–,1.12 µM (active)
COc1ccc(S(=O)(=O)Nc2cccc(Cl)c2)cc1OC,–,0.631 µM (active)
c1ccc2c(CSCCc3ccncc3)cccc2c1,–,0.0794 µM (active)
COc1cc(=O)n(C)c2c(OC[C@@H](O)C(C)(C)O)cccc12,–,inactive
CC(=O)Nc1ccc(S(=O)(=O)N=S(C)C)cc1,14.7% [at 11.4 µM] (inactive),–
O=C(Nc1cccc(F)c1)N1CC[C@@]2(CCCNC2)C1,–,inactive
CCCn1c(/C=C/c2ccccc2)nc2ccccc21,–,7.94 µM (active)
O=C(CSc1nnc(-c2ccccc2)n1-c1ccccc1)c1cccs1,–,0.631 µM (active)
O=C(OCCN1CCCCC1)c1c[nH]c2ccccc12,–,inactive
CC(C)CO[C@H](c1ccc2c(c1)OCO2)[C@H](C)Br,–,0.0631 µM (active)
CC(C)CO/N=C1/C[C@@H](O)[C@@H](O)[C@@H]2[C@@H]3C(=O)N(Cc4ccc5c(c4)OCO5)C(=O)[C@H]3CC[C@H]12,–,3.98 µM (active)
CC(=O)N1CCC[C@@]2(CCN(Cc3ccccc3)C2)C1,–,inactive
O=P(O)(CCc1ccccc1)C(O)c1ccccc1 (stereo not drawn),–,inactive
Cc1nn(-c2ccccc2)c(Cl)c1C(=O)Nc1c(C)n(C)n(-c2ccccc2)c1=O,–,inactive
C[C@@H]1c2cccc(O)c2C(O)=C2C(=O)[C@@]3(O)C(O)=C(C(N)=O)C(=O)[C@@H](N(C)C)[C@@H]3[C@@H](O)[C@@H]21,–,inactive
COc1ccc(CSc2nnnn2C)cc1[N+](=O)[O-],–,10 µM (active)
Cc1cccc(NC(=S)N(CCc2nc3cc(C)c(C)cc3[nH]2)Cc2cccnc2)c1,–,3.16 µM (active)

Compound,"activity, negative = inhibition",AC50
Cc1ccc(-c2[nH]n3c(=O)c4c(nc3c2C)CCCC4)cc1,–,3.98 µM (active)
Cc1ccc(OCc2ccc(C(=O)Nc3nccs3)o2)cc1C,–,2.51 µM (active)
Cc1ccccc1NC(=O)CN1CCC(n2nnc3ccccc32)CC1,–,17.8 µM (active)
N=c1nc(N2CCCCC2)cc(N)n1O,–,inactive
COc1ccc(-c2nc3cnc(OC)nc3n(CCc3ccccc3)c2=O)cc1,–,inactive
CCN(CC)CCN1C(=O)C(=O)/C(=C(/O)c2ccc(OC)cc2)C1c1cccs1 (stereo not drawn),–,14.1 µM (active)
Cc1ccccc1-c1cncnc1NCc1ccccc1,–,2 µM (active)
COc1cccc(-c2nccc(NCc3ccccc3)n2)c1,–,7.94 µM (active)
CCCC/C=C/C(NC(=O)c1cccs1)c1ccccc1 (stereo not drawn),–,1.58 µM (active)
N#Cc1c(-c2ccccc2)ccnc1Oc1ccccc1,–,1.58 µM (active)
CCn1cc(C(=O)O)c(=O)c2cc(F)c(N3CCN[C@@H](C)C3)c(F)c21,–,inactive
Cc1ccccc1C(=O)Oc1ccc(Br)cc1C(=S)N1CCCC1,–,2.24 µM (active)
COC(=O)c1ccccc1N/C=C1\CCc2c(c(C)nn2-c2ccccn2)C1=O,–,1.26 µM (active)
Nc1nc2c(ncn2COC(CO)CO)c(=O)[nH]1,–,inactive
O=C(c1[nH]o[n+](=O)c1C(=O)c1csc2ccccc12)c1csc2ccccc12,–,1 µM (active)
O=C(c1cnccn1)N1CCC[C@@]2(CCN(c3ccccn3)C2)C1,–,inactive
O=C(C/C=N/OCc1ccc(F)cc1Cl)c1cnc(-c2ccccc2)s1,–,1.26 µM (active)
Cc1nnc(SCC(=O)NCC2CCCCC2)n(N)c1=O,–,inactive
COc1ccc(C[C@@](C)(N)C(=O)O)cc1OC,–,inactive
CC(C)Cn1cnc2c(SCc3ccc(Cl)cc3Cl)nc(N)nc21,–,2 µM (active)
COC(=O)CCC(=O)NNC(=O)c1ccc(Br)cc1,–,inactive
CCC1CC(CSc2ncn[nH]2)OC1=O (stereo not drawn),–,inactive
COc1ccc(CN(CCC#N)C(=S)NC(=O)c2ccccc2)cc1,–,7.94 µM (active)
COc1ccc2c(c1)N(C[C@@H](C)CN(C)C)c1ccccc1S2,–,inactive
CN(C)/C=C/C(=O)c1ccc(Cl)cc1,–,11.2 µM (active)
CN(C)C(=O)c1ccc(-c2nc(Nc3ccc(F)cc3)c3ccccc3n2)cc1,–,31.6 µM (active)

Compound,"activity, negative = inhibition",AC50
C[C@H](NC(=O)Cn1cncn1)c1ccccc1,–,inactive
C/C(N)=C(/C#N)C(=O)CSc1nnc(COc2cc(C)ccc2C)o1,–,3.55 µM (active)
Cn1c(=O)oc2cc(S(=O)(=O)NCCC(=O)N3CC=C(c4ccccc4)CC3)ccc21,–,6.31 µM (active)
COc1ccc(C(=O)NNC(=O)Cc2ccc(-c3ccccc3)cc2)cc1OC,–,inactive
c1cncc(CNc2ccnc(-c3ccc4c(c3)OCO4)n2)c1,–,5.01 µM (active)
CC1(CCC(=O)OC2CCCCC2)OCCO1,-35.8% [at 11.4 µM] (inactive),–
O=C(Nc1cccc(NC(=O)c2ccccc2[N+](=O)[O-])n1)c1ccccc1[N+](=O)[O-],–,8.91 µM (active)
Cc1c(N(C)C)c(=O)n(-c2ccccc2)n1C,-8.86% [at 25.6 µM] (inactive),–
CC[N+](CC)(CC(=O)Nc1c(C)cccc1C)Cc1ccccc1,–,inactive
Cc1cccc(NC(=S)NC(=O)CCc2ccccc2)c1,–,5.62 µM (active)
CCSc1nc2c(c(=O)[nH]1)C(c1ccncc1)C(C(=O)OC(C)C)=C(C)N2 (stereo not drawn),–,0.708 µM (active)
Cc1noc(C)c1C(=O)N1CCC[C@@]2(CCN(C(=O)NC(C)C)C2)C1,–,inactive
O=C(O)c1c[nH]c2c(ccc3[nH]cc(C(=O)O)c(=O)c32)c1=O,-8.42% [at 11.4 µM] (inactive),–
COc1cccc(NC(=O)c2cc(-c3cccnc3)nc3c(Cl)cccc23)c1,–,6.31 µM (active)
COc1cc(/C=N/Nc2snc(SC)c2C#N)cc(OC)c1OC,–,14.1 µM (active)
NC(Cc1ccccc1)=NCC(=O)O,18.2% [at 11.4 µM] (inactive),–
Cc1ccc(Nc2ccc(-n3ccnc3)nn2)cc1C,–,0.0501 µM (active)
CCOc1cc(C)ccc1OCc1nnc(SCC(=O)c2cccc([N+](=O)[O-])c2)n1CC,–,inactive
O=C(O)CNC(=O)[C@@H](CS)Cc1ccccc1,55.1% [at 25.6 µM] (inactive),–
C#CCOC(=O)Nc1ccc(=O)n(Cc2c(Cl)cccc2Cl)c1,–,1.58 µM (active)
Cn1nc(C(F)(F)F)c(C(=O)Nc2ccc(F)cc2F)c1Sc1ccc(C(F)(F)F)cc1,–,0.631 µM (active)
Cc1cccc(NC(=S)NC(=O)c2cccs2)n1,–,3.55 µM (active)
O=C1c2ccccc2NC(c2ccc(Cl)cc2Cl)N1O (stereo not drawn),–,5.62 µM (active)
N[C@@H](CSCc1ccc(I)cc1)C(=O)O,12.9% [at 11.4 µM] (inactive),–
CCCOc1ccccc1-c1nc2n[nH]nc2c(=O)[nH]1,–,inactive
CCCCN(C)S(=O)(=O)c1ccc(C(=O)Nc2nnc(CSC)o2)cc1,–,inactive

Compound,"activity, negative = inhibition",AC50
O=C(Nc1cc(C(F)(F)F)ccc1-n1cncn1)c1ccc(Br)cc1,–,2.24 µM (active)
O=C(NC(NCc1ccccc1)C(Cl)(Cl)Cl)c1cccnc1 (stereo not drawn),–,4.47 µM (active)
CC1CC(C)CN(CCCNC(=O)C2CCCN(c3nnc(N4CCCC4=O)s3)C2)C1 (stereo not drawn),–,inactive
COc1cccc(C2C3=C(CC(C)(C)CC3=O)OC(N)=C2[N+](=O)[O-])c1 (stereo not drawn),–,8.91 µM (active)
COC(=O)C1CCN(c2cc(=O)n(C3CCCCC3)c(=O)[nH]2)CC1,–,3.98 µM (active)
Cc1ccccc1-c1nc(NC2CC2)c2ccccc2n1,–,inactive
CCOC(=O)c1nnn(-c2nc(OC)nc(N3CCCCC3)n2)c1-c1ccccc1,–,7.94 µM (active)
O=C(O)COC(=O)Cc1ccccc1Nc1c(Cl)cccc1Cl,–,inactive
C=CCN1CCc2c(cc(O)c(O)c2Cl)[C@H](c2ccccc2)C1,–,inactive
CCCCN1CCC(n2c(=O)[nH]c3ccccc32)CC1,–,inactive
O=C(c1ccccc1)c1ccc(OCCn2cnc3ccccc3c2=O)cc1,–,1.58 µM (active)
COn1c(SCc2ccc(C)cc2C)nc2ccccc2c1=O,–,3.55 µM (active)
N[C@@H](Cc1cnc[nH]1)C(=O)O,–,inactive
CC1(C)Oc2cc(N)c([N+](=O)[O-])cc2O1,–,10 µM (active)
O=C1c2ccccc2C(=O)N1CCCCN(C(=O)c1ccc([N+](=O)[O-])cc1)c1ccc(Cl)cc1,–,4.47 µM (active)
NC(=O)c1ncn([C@@H]2O[C@@H](CO)[C@@H](O)[C@H]2O)c1O,–,inactive
Cc1sc(NC(=O)c2ccco2)c(C(c2cccnc2)N2CCN(C)CC2)c1C (stereo not drawn),–,20 µM (active)
O=C1C(Cc2ccccc2)SC(=Nc2ccccc2)N1c1ccccc1 (stereo not drawn),–,3.16 µM (active)
CCOCc1cnc(C)nc1NCC(=O)c1c(C)[nH]c2ccccc12,–,inactive
Cc1cccc2c(SCC(=O)NCC3CCCO3)nc(-c3ccc(F)cc3)nc12 (stereo not drawn),–,1.26 µM (active)
Cc1nc(SCC(=O)Nc2c(C)n(C)n(-c3ccccc3)c2=O)nc(C)c1C,–,inactive
COC(=O)C/C=C\[C@@H](C)[C@@H](/C=N\OCC[C@H]1C=C[C@H](OC(C)=O)[C@@H](COC(C)=O)O1)NS(=O)(=O)c1ccc(C)cc1,-2.17% [at 11.4 µM] (inactive),–
COc1cccc([C@@H]2Oc3ccc(Br)cc3C(=O)[C@H]2O)c1,–,3.16 µM (active)
Cc1ccc(NC(=O)CSc2nnc(-c3ccncc3)o2)cc1,–,inactive
CCOc1ccc(CCNC(=O)CCCN2C(=O)c3ccccc3C2=O)cc1OCC,–,28.2 µM (active)
